Experimental data taken from PubChem BioAssay.
Values without a mark were called inactive. Cut-off read from the data, not from the text of the source: active = inhibition above about 30%; inactive = the rest.

Assay: growth suppression of yeast trafficking mutant, preliminary HTS, modulators of trafficking downstream of Golgi apparatus project, 1536-format plate, OD 615 nm (AID 637)
Conditions: yeast transport mutant growth, absorbance 615 nm, 18 h; active compounds read high

Row | Structure (SMILES) | inhibition [%]
1 | O=C(NCCO)c1scc2c1OCCO2 | -1.8
2 | CN(c1ccccc1)S(=O)(=O)c1ccc(C(=O)OCC(=O)NCc2ccco2)cc1 | 16.4
3 | Clc1ccc(SCCn2ccnc2)cc1 | -10.2
4 | CC(C)(CO)NC(=O)CCCOc1ccc(Cl)cc1Cl | 0.17
5 | Cc1ccccc1NC(=O)CSc1nc(N)c(C#N)c(-c2cccs2)c1C#N | 6.83
6 | CCN(CC)C(=O)CSc1nc2ccc(NC(=O)CSc3nccn3C)cc2s1 | -1.45
7 | Cc1cc(Oc2ccccc2)nc(-c2ccccc2)n1 | -5.25
8 | COc1ccc(S(=O)(=O)CCC(=O)O)cc1 | 2.54
9 | O=C(Nc1ccc(OC(=O)c2ccco2)cc1)c1ccco1 | -10.5
10 | CCCc1nnc(SCC(=O)N2CCOCC2)n1Cc1ccco1 | -6.39
11 | Cc1ccc(S(=O)(=O)N2CCC(C(=O)N3CCC[C@H]3C(=O)NCc3ccccc3)CC2)cc1 | -0.66
12 | C=C(C)Cn1c(N2CCN(CC)CC2)nc2c1c(=O)[nH]c(=O)n2C | 6.39
13 | Cc1cc2oc(=O)cc(CN3CCN(Cc4ccc5c(c4)OCO5)CC3)c2cc1C | -1.29
14 | Cn1c(=O)c(C(=O)Nc2cccnc2)c(O)c2ccccc21 | 2.46
15 | C=Cn1c(C(=O)O)cc(CC)c1-c1ccccc1 | -7.42
16 | COc1ccccc1N1C(=O)CC(Sc2nc(C)cc(C)n2)C1=O (stereo not given) | -7.21
17 | COc1cccc(NC(=O)NC2(C(F)(F)F)Oc3ccccc3O2)c1 | -0.16
18 | CCOC(=O)Nc1ccc2c(c1)N(C(=O)CN(CC)CC)c1ccccc1C=C2 | 5.9
19 | O=C1C(Cl)=C(N2CCOCC2)C(=O)N1CCc1ccccc1 | -1.11
20 | CCN(CCCNC(=O)CCNC(=O)Cn1ccc2ccccc2c1=O)c1ccccc1 | -2.86

Row | Structure (SMILES) | inhibition [%]
21 | O=C(Nc1cccc2ccccc12)N1CCOCC1 | 11.3
22 | O=C1C(Cl)=C(N2CCCCC2)C(=O)N1c1ccccc1Cl | 2.95
23 | CCC1(c2ccc(F)cc2)NC(=O)N(CC(=O)c2ccc[nH]2)C1=O (stereo not given) | -4.83
24 | Nn1c(SCC(=O)Nc2ccc(F)cc2)nnc1-c1cccnc1 | -3.67
25 | CC1=C(C(N)=O)C(c2cccnc2)n2nc(SCc3ccccc3Cl)nc2N1 (stereo not given) | -3.77
26 | COc1cc2c(cc1OC)C(c1cccnc1)CC(=O)N2 (stereo not given) | -0.98
27 | CC(=O)c1cccc(NC(=O)c2ccc(NS(C)(=O)=O)cc2)c1 | 1.75
28 | CCC(C)(C)n1nnnc1C(c1ccc(OC)c(OC)c1)N1CCN(c2ccc(F)cc2)CC1 (stereo not given) | 2
29 | Cc1cccc(C)c1NC(=O)CS(=O)CC(=O)NC1CCCc2ccccc21 (stereo not given) | -4.59
30 | COc1ccccc1-c1cn[nH]c(=S)n1 | -8.06
31 | COc1ccc(S(=O)(=O)N2CCOCC2)cc1C(=O)Nc1cc(C)on1 | -9.83
32 | Cc1cc(C(=O)OCCO)c(C#N)c(N)n1 | 1.94
33 | CCOC(=O)c1nnc(-c2ccccc2)o1 | -1.43
34 | COCC(=O)Nc1sc2c(c1C(=O)OC)C(C(=O)OC)CC2 (stereo not given) | 11.4
35 | Cc1oc(-c2ccc(Cl)cc2)nc1CS(=O)CC(=O)NCCCN(C)C1CCCCC1 (stereo not given) | 5.56
36 | Cn1c(=O)c(-c2ccccc2)nn2c3ccccc3nc12 | 3
37 | CCN1CCN(c2ncnc3c2oc2nc(C)c4c(c23)CC(C)(C)OC4)CC1 | -3.17
38 | CCn1c(=O)cc(SCC(=O)Nc2cccnc2)c2ccccc21 | 1.43
39 | COCCCNS(=O)(=O)c1ccc2c(c1)CCN2C(C)=O | -0.32
40 | CCN(CC)S(=O)(=O)c1ccc(Cl)c(C(=O)OC)c1 | 2.9
